Source: the supplement of paper PMC13380429

Tested on: Vero E6 infected with SARS-CoV-2
Assay: inhibition of SARS-CoV-2 cytopathic effect; higher = more antiviral protection, active = above 15
Conditions: 48 h

Measured: inhibition of SARS-CoV-2 cytopathic effect

CC[N+](C)(CC)CCOC(=O)C1c2ccccc2Oc2ccccc21 [methantheline]
inactive: 1 nM 7.35% | 8.33 nM 3.87% | 100 nM 1.9% | 833.33 nM -0.21% | 10000 nM 3.41%

CC(C)(C)C(=O)OCOP(=O)(COCCn1cnc2c(N)ncnc21)OCOC(=O)C(C)(C)C [adefovir-dipivoxil]
inactive: 1 nM 2.79% | 8.33 nM 1.23% | 100 nM -0.37% | 833.33 nM -2.27% | 10000 nM -3.69%

CC(=O)NC[C@H]1CN(c2ccc(N3CCN(C(=O)CO)CC3)c(F)c2)C(=O)O1 [eperezolid]
inactive: 1 nM -1.15% | 8.33 nM -0.41% | 100 nM -0.04% | 833.33 nM 0.64% | 10000 nM 0.19%

CNCCCC1(c2ccccc2)OC(C)(C)c2ccccc21 (stereo not given) [talopram]
inactive: 1 nM -0.51% | 8.33 nM -1.8% | 100 nM 0.91% | 833.33 nM -2.03% | 10000 nM -3.52%

O=NO [sodium-nitrite]
inactive: 1 nM 1.28% | 8.33 nM -0.03% | 100 nM 3.46% | 833.33 nM 3.43% | 10000 nM 0.91%

CC1(C)OC[C@H](NC(=O)Nc2ccc(Br)cc2Br)[C@H](c2ccccc2)O1
inactive: 1 nM -1.15% | 8.33 nM 0.87% | 100 nM -2.04% | 833.33 nM -3.68% | 10000 nM -5.84%

CCC(=O)O[C@@H]1CC(=O)O[C@H](C)C/C=C/C=C/[C@H](OC(C)=O)[C@H](C)C[C@H](CC=O)[C@H](O[C@@H]2O[C@H](C)[C@@H](O[C@H]3C[C@@](C)(OC(C)=O)[C@@H](OC(=O)CC)[C@H](C)O3)[C@H](N(C)C)[C@H]2O)[C@H]1OC [miocamycin]
inactive: 1 nM 2.92% | 8.33 nM 1.39% | 100 nM 1.33% | 833.33 nM 3.25% | 10000 nM -2.09%

O[C@@H](Cc1ccncc1)C(Cl)(Cl)Cl
inactive: 1 nM 0.9% | 8.33 nM 1.38% | 100 nM 3.16% | 833.33 nM 0.72% | 10000 nM 0.84%

CCN1CCN(Cc2ccc(-c3cc4c(N[C@H](C)c5ccccc5)ncnc4[nH]3)cc2)CC1
inactive: 1 nM 1.55% | 8.33 nM 0.57% | 100 nM -1.71% | 833.33 nM -10.4% | 10000 nM -16%

C=C[C@H]1CN2CC[C@H]1C[C@H]2[C@H](O)c1ccnc2ccccc12 [cinchonidine]
inactive: 1 nM -0.165% | 8.33 nM 2.44% | 100 nM 2.67% | 833.33 nM 3.6% | 10000 nM 2.49%

CN1CC(=O)NC1=N [creatinine]
inactive: 1 nM 1.26% | 8.33 nM 1.05% | 100 nM -2.37% | 833.33 nM 1.18% | 10000 nM -1.05%

C#CC1(OCC(O)CN2CCN(c3cccc(C(F)(F)F)c3)CC2)CCCCC1 (stereo not given) [terciprazine]
inactive: 1 nM 0.45% | 8.33 nM -1.84% | 100 nM -0.67% | 833.33 nM 3.5% | 10000 nM -3.3%

CCCN1CCN(c2ccc(C(=O)NC3(C(=O)NCC#N)CCCCC3)cc2)CC1 [balicatib]
inactive: 1 nM 3.8% | 8.33 nM 0.96% | 100 nM -1.9% | 833.33 nM 0.29% | 10000 nM 10.8%

CC1=C(/C=C/C(C)=C/C=C/C(C)=C/CO)C(C)(C)CCC1 [retinol]
inactive: 1 nM -0.49% | 8.33 nM 0.39% | 100 nM 0.03% | 833.33 nM 2.09% | 10000 nM 2.75%

CC(=O)OCC(=O)[C@@]12OC3(CCCC3)O[C@@H]1C[C@H]1[C@@H]3CCC4=CC(=O)C=C[C@]4(C)[C@@]3(F)[C@@H](O)C[C@@]12C [amcinonide]
inactive: 1 nM -1.51% | 8.33 nM -0.7% | 100 nM -1.46% | 833.33 nM -0.87% | 10000 nM -3.21%

CC[n+]1c(-c2ccccc2)c2cc(N)ccc2c2ccc(N)cc21 [homidium]
inactive: 1 nM 4.78% | 8.33 nM 6.71% | 100 nM 5.98% | 833.33 nM 0.35% | 10000 nM 6.13%

CN(C)CCOC(c1ccc(Cl)cc1)c1ccccn1 (stereo not given) [carbinoxamine]
inactive: 1 nM 1.68% | 8.33 nM 1.53% | 100 nM 1.23% | 833.33 nM 1.37% | 10000 nM -1.45%

O=c1[nH]c2ccccc2c(=O)n1CCCN1CCN(c2ccccc2)CC1 [pelanserin]
inactive: 1 nM 0.03% | 8.33 nM 1.75% | 100 nM -0.08% | 833.33 nM 1.18% | 10000 nM 0.03%

CCCN(CC1CC1)c1nc(C)nc(Nc2c(Cl)cc(Cl)cc2Cl)c1Cl
inactive: 1 nM 4.5% | 8.33 nM 2.92% | 100 nM 1.63% | 833.33 nM 0.09% | 10000 nM 1.2%

O=C(O)CNC(=O)c1ccccc1 [hippuric-acid]
inactive: 1 nM -0.58% | 8.33 nM 1.5% | 100 nM 3.97% | 833.33 nM 1.76% | 10000 nM 0.17%

Cc1cnc(NC(=O)Nc2cc(Br)c(C)cc2OC[C@@H]2CNCCO2)cn1
inactive: 1 nM 1.08% | 8.33 nM 0.44% | 100 nM 1.44% | 833.33 nM -2.34% | 10000 nM -10.4%

COc1cc(N)c(Cl)cc1C(=O)OCCCN1CCCCC1
inactive: 1 nM 3.12% | 8.33 nM -0.29% | 100 nM 3.25% | 833.33 nM 4.22% | 10000 nM 1.72%
